For some assays here: Potency and affinity values are given separately.
What was measured:
Parameters in all cases: scale not given: direction of the effect not stated beside the values
[1] = target: Protein translocase subunit SecA (Escherichia coli (strain K12)) (UniProt P10408); test: Assay to Identify E. coli SecA ATPase Inhibitors; assay type: functional; details: 30 µM
[2] = target: T1, Ubiquitin-activating enzyme e1, putative (Leishmania donovani (strain BPK282A1)) (UniProt E9BSI1); test: Leishmania donovani Ubiquitin Activating Enzyme (LdE1); assay type: functional; details: 30 µM
T1 sequence (whole entry): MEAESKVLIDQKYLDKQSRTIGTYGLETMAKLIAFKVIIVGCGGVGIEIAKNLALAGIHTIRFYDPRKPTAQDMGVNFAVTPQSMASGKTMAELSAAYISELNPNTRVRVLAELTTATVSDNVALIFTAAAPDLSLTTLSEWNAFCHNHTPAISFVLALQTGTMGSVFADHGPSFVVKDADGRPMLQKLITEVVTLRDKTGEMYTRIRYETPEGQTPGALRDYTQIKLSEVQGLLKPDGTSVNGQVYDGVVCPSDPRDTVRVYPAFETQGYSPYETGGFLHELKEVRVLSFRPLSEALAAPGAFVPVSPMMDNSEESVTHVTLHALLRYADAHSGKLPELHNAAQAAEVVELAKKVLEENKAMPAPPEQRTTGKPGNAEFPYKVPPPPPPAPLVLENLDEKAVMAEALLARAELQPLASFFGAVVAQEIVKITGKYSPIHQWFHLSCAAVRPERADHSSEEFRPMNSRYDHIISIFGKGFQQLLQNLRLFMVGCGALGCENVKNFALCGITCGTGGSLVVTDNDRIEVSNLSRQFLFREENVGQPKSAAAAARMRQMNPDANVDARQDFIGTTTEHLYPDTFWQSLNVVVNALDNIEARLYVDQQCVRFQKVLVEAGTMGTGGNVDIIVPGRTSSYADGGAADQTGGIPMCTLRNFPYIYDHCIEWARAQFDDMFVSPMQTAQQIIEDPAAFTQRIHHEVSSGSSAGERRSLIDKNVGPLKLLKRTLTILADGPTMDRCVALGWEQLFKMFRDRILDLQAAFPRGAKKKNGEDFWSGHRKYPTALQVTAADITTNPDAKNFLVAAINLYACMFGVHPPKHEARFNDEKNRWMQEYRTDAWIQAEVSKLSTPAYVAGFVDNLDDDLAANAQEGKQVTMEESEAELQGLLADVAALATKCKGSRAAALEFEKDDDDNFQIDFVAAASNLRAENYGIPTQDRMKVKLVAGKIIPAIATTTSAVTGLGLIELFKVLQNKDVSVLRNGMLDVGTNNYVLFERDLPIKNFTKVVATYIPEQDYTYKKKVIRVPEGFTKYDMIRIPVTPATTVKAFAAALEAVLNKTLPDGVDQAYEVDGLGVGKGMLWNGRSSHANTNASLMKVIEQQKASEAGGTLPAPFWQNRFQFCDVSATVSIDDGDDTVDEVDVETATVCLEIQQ

[3] = target: AMP-activated protein kinase, AMPK (Homo sapiens) (UniProt P54646+O43741+P54619+Q9UGJ0+Q9Y478+Q13131+Q9UGI9); test: AMP-dependent Kinase enzyme assay. An in vitro enzyme assay that detects ADP turnover that is directly proportional to AMPK activity. This uses naive AMPK that is activated during the assay with MK-8722; assay type: functional; details: 30 µM
[4] = target: Sialic acid-binding Ig-like lectin 9 (Homo sapiens) (UniProt Q9Y336); test: Hs-Siglec9 ALPHAscreen SOP 20170721; details: 10 µM
Trypanosoma cruzi = test: Trypanosoma cruzi phosphomannomutase and mannose-1-phosphate guanylyltransferase assay; assay type: functional; details: 10 µM
[5] = target: T2, Arginase-2, mitochondrial (Homo sapiens) (UniProt P78540); test: in vitro enzyme assay to detect the production of urea directly proportional to the activity of Arginase II; assay type: functional; details: 33.3 µM; note: in the data most compounds retested in dose-response had high values
T2 sequence (whole entry): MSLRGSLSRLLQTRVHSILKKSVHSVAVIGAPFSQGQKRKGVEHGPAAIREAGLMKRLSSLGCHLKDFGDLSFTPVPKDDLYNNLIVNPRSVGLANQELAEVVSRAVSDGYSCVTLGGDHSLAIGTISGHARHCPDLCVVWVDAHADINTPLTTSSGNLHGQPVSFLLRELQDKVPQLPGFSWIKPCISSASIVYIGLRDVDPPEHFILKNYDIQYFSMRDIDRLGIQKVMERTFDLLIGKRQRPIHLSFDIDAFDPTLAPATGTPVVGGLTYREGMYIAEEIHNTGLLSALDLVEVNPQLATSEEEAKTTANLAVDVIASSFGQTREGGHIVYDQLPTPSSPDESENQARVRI

[6] = target: T3, Proteasome subunit beta (Trypanosoma cruzi) (UniProt O96673); test: Trypanosoma cruzi proteasome chymotrypsin-like activity (TcProtChymo) assay.; note: in the data most compounds retested in dose-response had high values; assay type: functional; details: 9.37 µM
T3 sequence (whole entry): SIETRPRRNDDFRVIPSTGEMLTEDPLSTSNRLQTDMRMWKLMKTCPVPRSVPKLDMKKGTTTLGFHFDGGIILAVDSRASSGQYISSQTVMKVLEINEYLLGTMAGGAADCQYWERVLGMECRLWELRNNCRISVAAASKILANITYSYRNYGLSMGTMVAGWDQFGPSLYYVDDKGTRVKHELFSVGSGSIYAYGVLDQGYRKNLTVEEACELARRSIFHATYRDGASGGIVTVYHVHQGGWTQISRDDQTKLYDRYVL

Homo sapiens = species on record: Homo sapiens; test: To identify inhibition of the IFN signalling (Jak-Stat) pathway via expression of an eGFP reporter gene under the control of an IFN-stimulated response element (ISRE) containing MxA promoter.; assay type: functional; details: 30 µM
[7] = target: T4, Tyrosyl-tRNA synthetase, putative (Trypanosoma cruzi (strain CL Brener)) (UniProt Q4DSP6); test: Trypanosoma cruzi tyrosyl tRNA synthetase (TcYRS) _High Tyrosine SOP; assay type: functional; details: 30 µM; note: in the data most compounds retested in dose-response had high values
T4 sequence (whole entry): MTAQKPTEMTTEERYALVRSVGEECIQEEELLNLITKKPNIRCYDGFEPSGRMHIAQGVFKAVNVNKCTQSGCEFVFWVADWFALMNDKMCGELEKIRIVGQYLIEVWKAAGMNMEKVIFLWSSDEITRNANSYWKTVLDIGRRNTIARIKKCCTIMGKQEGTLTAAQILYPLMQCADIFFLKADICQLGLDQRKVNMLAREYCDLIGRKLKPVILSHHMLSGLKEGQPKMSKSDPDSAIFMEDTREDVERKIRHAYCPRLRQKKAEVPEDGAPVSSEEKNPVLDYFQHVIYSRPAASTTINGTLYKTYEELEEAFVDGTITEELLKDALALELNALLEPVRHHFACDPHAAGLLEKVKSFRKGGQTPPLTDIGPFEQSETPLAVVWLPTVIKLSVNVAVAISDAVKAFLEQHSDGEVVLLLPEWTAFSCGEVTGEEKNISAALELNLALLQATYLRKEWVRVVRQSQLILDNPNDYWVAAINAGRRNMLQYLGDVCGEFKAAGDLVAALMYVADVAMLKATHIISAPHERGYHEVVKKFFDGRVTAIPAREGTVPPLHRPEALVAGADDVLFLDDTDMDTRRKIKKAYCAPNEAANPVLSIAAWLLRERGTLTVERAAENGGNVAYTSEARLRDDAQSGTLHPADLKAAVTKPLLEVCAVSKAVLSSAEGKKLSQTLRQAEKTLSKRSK

[8] = target: T4, Tyrosyl-tRNA synthetase, putative (Trypanosoma cruzi (strain CL Brener)); test: Trypanosoma cruzi tyrosyl tRNA synthetase (TcYRS) SOP; assay type: functional; details: 30 µM
[9] = target: Chromo domain-containing protein 1 (Saccharomyces cerevisiae (strain ATCC 204508 / S288c) (Baker's yeast)) (UniProt P32657); test: ScCHD-1 Enzyme Inhibition Assay; assay type: functional; details: 30 µM; note: in the data most compounds retested in dose-response had high values
Sequence of Chromo domain-containing protein 1 (Saccharomyces cerevisiae (strain ATCC 204508 / S288c) (Baker's yeast)) (P32657 whole entry, the tested form may be a part): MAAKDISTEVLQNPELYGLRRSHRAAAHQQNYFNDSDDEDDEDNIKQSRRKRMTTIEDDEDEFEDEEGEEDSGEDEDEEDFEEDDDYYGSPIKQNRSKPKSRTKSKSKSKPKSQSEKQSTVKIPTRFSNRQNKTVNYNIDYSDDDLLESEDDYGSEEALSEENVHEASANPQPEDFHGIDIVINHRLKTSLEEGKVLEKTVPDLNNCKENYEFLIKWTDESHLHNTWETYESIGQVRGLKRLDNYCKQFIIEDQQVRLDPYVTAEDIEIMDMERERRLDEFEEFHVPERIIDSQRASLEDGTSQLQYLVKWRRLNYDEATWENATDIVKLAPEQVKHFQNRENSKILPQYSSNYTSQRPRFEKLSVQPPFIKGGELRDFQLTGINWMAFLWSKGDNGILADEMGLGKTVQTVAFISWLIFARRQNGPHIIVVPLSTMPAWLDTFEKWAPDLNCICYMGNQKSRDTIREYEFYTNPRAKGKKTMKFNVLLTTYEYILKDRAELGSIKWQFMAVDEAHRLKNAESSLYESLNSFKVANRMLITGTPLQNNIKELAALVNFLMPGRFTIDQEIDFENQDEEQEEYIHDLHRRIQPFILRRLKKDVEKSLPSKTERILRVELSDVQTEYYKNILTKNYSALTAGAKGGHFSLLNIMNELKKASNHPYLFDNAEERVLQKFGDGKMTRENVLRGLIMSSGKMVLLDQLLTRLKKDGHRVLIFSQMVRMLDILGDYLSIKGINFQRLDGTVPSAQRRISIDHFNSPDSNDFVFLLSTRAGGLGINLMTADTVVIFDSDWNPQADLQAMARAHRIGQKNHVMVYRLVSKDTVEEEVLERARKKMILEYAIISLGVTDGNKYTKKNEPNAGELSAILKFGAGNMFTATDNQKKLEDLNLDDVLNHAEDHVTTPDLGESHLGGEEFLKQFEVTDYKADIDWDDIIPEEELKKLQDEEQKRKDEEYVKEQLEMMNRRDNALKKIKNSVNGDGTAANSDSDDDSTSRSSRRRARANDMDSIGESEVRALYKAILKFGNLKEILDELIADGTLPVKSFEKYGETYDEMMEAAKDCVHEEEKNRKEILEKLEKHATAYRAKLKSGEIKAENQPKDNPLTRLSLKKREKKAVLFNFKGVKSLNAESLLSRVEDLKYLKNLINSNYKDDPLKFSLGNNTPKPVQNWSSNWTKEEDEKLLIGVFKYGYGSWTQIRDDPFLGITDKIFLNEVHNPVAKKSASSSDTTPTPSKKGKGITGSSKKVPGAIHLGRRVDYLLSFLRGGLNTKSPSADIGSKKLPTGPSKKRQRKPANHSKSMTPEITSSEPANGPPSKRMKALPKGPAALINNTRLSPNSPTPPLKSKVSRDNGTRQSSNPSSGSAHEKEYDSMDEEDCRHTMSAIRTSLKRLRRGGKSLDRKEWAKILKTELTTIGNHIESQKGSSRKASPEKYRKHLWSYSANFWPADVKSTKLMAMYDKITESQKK

Sequence of Sialic acid-binding Ig-like lectin 9 (Homo sapiens) (Q9Y336 whole entry): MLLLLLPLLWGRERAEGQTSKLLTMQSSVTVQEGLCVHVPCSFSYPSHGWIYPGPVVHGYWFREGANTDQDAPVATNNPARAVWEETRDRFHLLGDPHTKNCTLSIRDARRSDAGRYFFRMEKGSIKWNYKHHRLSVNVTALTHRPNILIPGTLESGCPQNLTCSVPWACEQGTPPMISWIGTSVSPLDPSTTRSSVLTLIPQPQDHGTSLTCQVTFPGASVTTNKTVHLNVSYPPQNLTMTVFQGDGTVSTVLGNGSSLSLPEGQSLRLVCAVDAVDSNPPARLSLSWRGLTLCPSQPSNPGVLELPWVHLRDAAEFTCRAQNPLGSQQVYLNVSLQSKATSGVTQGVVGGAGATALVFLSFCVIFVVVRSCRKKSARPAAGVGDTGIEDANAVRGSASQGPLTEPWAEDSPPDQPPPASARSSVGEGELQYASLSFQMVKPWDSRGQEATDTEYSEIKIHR
Sequence of Protein translocase subunit SecA (Escherichia coli (strain K12)) (P10408 whole entry): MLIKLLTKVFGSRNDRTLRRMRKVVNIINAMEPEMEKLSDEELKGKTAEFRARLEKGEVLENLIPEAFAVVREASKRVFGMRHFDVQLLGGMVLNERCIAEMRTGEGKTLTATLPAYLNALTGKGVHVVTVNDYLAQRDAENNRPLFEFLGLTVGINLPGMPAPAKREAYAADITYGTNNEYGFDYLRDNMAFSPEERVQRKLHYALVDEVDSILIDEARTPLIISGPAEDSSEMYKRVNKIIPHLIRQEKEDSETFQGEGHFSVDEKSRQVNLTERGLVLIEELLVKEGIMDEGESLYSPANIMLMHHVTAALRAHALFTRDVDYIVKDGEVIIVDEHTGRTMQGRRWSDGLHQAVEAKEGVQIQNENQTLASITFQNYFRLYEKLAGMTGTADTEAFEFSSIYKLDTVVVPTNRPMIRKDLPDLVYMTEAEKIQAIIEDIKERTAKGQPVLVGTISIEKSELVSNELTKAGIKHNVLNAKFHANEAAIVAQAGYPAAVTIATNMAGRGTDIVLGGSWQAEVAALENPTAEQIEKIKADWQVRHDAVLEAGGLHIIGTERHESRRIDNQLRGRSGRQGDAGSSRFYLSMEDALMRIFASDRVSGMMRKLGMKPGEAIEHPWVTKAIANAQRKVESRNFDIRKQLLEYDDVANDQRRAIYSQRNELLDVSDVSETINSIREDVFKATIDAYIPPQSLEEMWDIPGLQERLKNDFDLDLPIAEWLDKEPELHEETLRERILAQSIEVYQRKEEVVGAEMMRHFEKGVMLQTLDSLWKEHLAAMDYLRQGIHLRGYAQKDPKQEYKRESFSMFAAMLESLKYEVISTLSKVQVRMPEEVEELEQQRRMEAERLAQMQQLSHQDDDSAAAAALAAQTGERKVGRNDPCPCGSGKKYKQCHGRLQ

Row | Structure (SMILES) | Percent Effect [1] | Percent Effect [2] | Percent Effect [3] | Percent Effect [4] | Percent Effect (Trypanosoma cruzi) | Percent Effect [5] | Percent Effect [6] | Percent Effect (Homo sapiens) | Percent Effect [7] | Percent Effect [8] | Percent Effect [9]
1 | O=C(c1ccoc1)N1CCC2(CC1)C(=O)Nc1ccccc12 | -2.34% | 16.2% | -9.89% | 3.61% | 2.44% | 6.2% | 5.06% | 37.9% | 8.6% | 18.5% | -8.75%
2 | CC(C)SCC(=O)N1CCc2c(nc(N(C)C)nc2N(C)C)C1 | -5.05% | 13.3% | -4.26% | 19.7% | 6.52% | 5.73% | 13.8% | 10.8% | 2.73% | 8.64% | -8.15%
3 | Cn1ncc2c(N3CCN(C(N)=O)CC3)nc(C3CCCC3)nc21 | -1.31% | 1.39% | 27.7% | -4.81% | -7.29% | 0.883% | 18.4% | 25.9% | 1.05% | -7.69% | -4.35%
4 | O=C(CCCNC(=O)C1CC1)Nc1cnn(-c2ccccc2Cl)c1 | -2.62% | 5.41% | -9.02% | 0.665% | 7.33% | -3.51% | 5.03% | -1.9% | 5.94% | 13.4% | -3.58%
5 | Cc1ncccc1O[C@H]1CCN(C(=O)c2cccs2)CC[C@@H]1O | -1.97% | -9.46% | 7.91% | 0.722% | -2.17% | -2.09% | 2.03% | 4.21% | 1.07% | -1.3% | -0.631%
6 | O=C(c1ccsc1)N1CCc2c(COCc3ccncc3)cncc2C1 | 0.395% | -8.22% | 0.499% | 1.44% | -0.397% | 1.2% | 10% | 3.9% | 3.12% | 3.7% | -0.158%
7 | CS(=O)(=O)N1CCc2nc(NC(=O)Nc3c(F)cccc3F)sc2C1 | -4.94% | -11% | -0.62% | -0.122% | -5.49% | 0% | 4.97% | 1.79% | 4.3% | 12.5% | 1.62%
8 | CCNC(=O)C1CCN(Cc2csc(-c3ccc(C)o3)n2)CC1 | -0.895% | 11.4% | 2.01% | 2.17% | 2.97% | 1.5% | 14.1% | 27.6% | 7.29% | 20.2% | -26.4%
9 | Cc1noc(C(C)C)c1C(=O)NCC(c1ccsc1)N(C)C (configuration not stated) | -1.69% | 15.2% | 2.11% | -4.7% | -5.19% | -1.52% | 13.3% | 32.5% | 1.48% | 11.4% | -5.47%
10 | Cn1cc(C[C@H]2[C@H](N3CCOCC3)CCN2C(=O)c2ccco2)cn1 | -7.84% | 5.33% | 7.06% | -0.822% | -7.09% | -0.699% | 7.49% | 21.2% | 2.13% | 6.41% | -4.64%
11 | COc1c(C2CCCN2C(=O)c2cc(Cl)c[nH]2)c(C)nn1C (configuration not stated) | -5.79% | 5.41% | 4.66% | -0.555% | -0.781% | 2.08% | 4.31% | -1.4% | 9.9% | -3.66% | -3.93%
12 | CC1=N[C@@]2(CC[C@@H]3CN(S(=O)(=O)N(C)C)C[C@@H]32)C(=O)N1CC(C)C | 1.29% | 8.11% | 2.53% | -13.6% | -6.75% | 4.78% | 13.3% | 6.52% | 5.41% | 10.3% | -5.11%
13 | COC1CCCN(C(=O)Nc2nc(C)n(C)n2)C1 (configuration not stated) | -4.33% | 8% | -6.08% | 5.49% | 1.27% | 1.56% | 11.2% | 14.3% | 6.01% | 6.17% | -6.37%
14 | CC(NC(=O)N(C)Cc1ccsc1)c1ccc2c(c1)NC(=O)CO2 (configuration not stated) | -2.37% | 13.2% | 0.427% | 7.9% | 6.39% | 1.15% | 8.52% | 9.49% | 5.39% | 19.5% | -10.1%
15 | CN(Cc1cnn(-c2ccccc2)n1)CC1CCCN1c1cccnn1 (configuration not stated) | -3.33% | -36.8% | 3.24% | 7.96% | 5.7% | 0.36% | -3.98% | 8.95% | 8.37% | 13.6% | 1.47%
16 | O=C(Nc1ccccc1F)N1CCN(Cc2noc(C3CC3)n2)CC1 | -1.58% | 11.4% | 5.8% | 0.391% | -2.36% | 4.09% | 8.4% | 4.54% | 5.21% | 20.2% | -23.3%
17 | COc1nc(C)cc(C)c1CNC(=O)N(C)Cc1cnn(C)c1 | -2.85% | 10.8% | -7.89% | 7.05% | 2.32% | -2.4% | 6.28% | 4.87% | 3.96% | 15.8% | -6.86%
18 | Cc1ccc(N2CCN(C(=O)COc3ccccc3)CC2)nn1 | -2.94% | 8.22% | 6.52% | -4.33% | -3.92% | -0.909% | 10.8% | 13.2% | 5.38% | 17.5% | -6.41%
19 | O=C(NCCc1ccc(Cl)s1)NCc1nnc2n1CCC2 | -5.75% | 18.4% | -1.91% | -9.75% | -6.07% | -3.96% | 15.5% | 4.94% | 4.43% | 11.1% | -7.66%
20 | CS(=O)(=O)N1CCN(CC(O)COc2ccc(F)cc2)CC1 (configuration not stated) | -0.431% | 10.4% | 2.55% | -2.66% | -4.02% | 0.632% | 11.4% | 26.8% | 2.86% | 21.2% | -16.1%
21 | O=C(CCn1cccn1)N1CCN(CC(F)F)CC1 | -2.93% | 16.2% | -2.79% | -4.78% | -0.836% | 0.554% | 4.13% | 14.6% | 9.9% | 25.6% | -5.97%
22 | Cc1nc(-c2ccsc2)ccc1C(=O)NCCN1CCOCC1 | -6.91% | 10.5% | -3.72% | 7.24% | 4.32% | -0.383% | 8.02% | 1.25% | 6.37% | 19.5% | -8.61%

— ChEMBL document CHEMBL3988442, “University of Dundee, Small-Polar-MMV Screening Library” (2021)
